# Results as given in publication PMC4336329 (PLoS ONE, 2015).
# The campaign covered roughly 310,000 compounds. About 14,000 (4.5%) showed an effect of 50% or more. The effect is printed as a negative number. Only a selection was taken, and strong results are over-represented in it overall.
# Biological target: human ether-à-go-go-related gene (hERG) potassium channel (human, UniProt Q12809)
# Assay: primary screen, population patch clamp on CHO cells stably expressing hERG; higher = less effect of the substance
# 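Also: peak tail current of the secondary pulse compared with the same well before compound.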
# Sequence of human ether-à-go-go-related gene (hERG) potassium channel (Q12809 whole entry, looked up): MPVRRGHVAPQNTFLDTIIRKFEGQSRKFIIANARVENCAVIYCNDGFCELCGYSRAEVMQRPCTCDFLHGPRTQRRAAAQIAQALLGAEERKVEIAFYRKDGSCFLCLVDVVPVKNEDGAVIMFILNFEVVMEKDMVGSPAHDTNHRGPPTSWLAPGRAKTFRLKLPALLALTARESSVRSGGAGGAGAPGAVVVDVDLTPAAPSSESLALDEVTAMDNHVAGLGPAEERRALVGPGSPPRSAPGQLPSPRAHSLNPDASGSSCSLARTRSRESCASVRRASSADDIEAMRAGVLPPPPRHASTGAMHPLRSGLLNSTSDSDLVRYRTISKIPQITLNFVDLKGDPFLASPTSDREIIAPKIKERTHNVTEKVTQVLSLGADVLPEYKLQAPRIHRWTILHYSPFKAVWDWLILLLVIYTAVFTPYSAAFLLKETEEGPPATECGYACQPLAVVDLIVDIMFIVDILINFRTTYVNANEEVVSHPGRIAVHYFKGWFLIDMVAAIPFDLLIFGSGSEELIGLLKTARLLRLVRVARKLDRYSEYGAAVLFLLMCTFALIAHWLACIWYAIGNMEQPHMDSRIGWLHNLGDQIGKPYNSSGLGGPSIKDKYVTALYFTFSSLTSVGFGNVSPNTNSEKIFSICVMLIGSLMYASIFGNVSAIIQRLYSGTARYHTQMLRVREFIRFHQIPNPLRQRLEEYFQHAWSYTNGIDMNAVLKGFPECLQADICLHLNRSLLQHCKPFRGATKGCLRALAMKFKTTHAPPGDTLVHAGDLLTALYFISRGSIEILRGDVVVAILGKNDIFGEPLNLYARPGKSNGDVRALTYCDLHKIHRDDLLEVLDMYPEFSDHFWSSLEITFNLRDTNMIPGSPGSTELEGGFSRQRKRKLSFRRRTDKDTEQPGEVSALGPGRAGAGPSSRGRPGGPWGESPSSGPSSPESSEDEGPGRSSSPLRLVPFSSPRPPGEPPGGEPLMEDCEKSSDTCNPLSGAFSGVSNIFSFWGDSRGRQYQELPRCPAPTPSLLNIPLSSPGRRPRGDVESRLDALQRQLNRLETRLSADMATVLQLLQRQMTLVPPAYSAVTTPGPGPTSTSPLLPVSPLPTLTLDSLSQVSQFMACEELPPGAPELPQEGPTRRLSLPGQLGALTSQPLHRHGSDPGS
row,SMILES,"hERG current change (%, negative = inhibition) at 10uM [%]"
1,Cc1oc(C(C)(C)C)cc1C(=O)N1CCN(c2ccc(C(F)(F)F)cn2)CC1,-5.33
2,Cc1cccc(NC(=O)c2ccccc2NC(=O)Cc2ccccc2)c1C,4.93
3,Cc1ccc(C(=O)N/C(=C\c2ccc(-c3cccc([N+](=O)[O-])c3)o2)C(=O)NCCCN2CCOCC2)cc1,-74.9
4,OCCN1CCN(c2ncnc3c2c(-c2ccccc2)cn3-c2ccc(F)cc2)CC1,-74.3
5,COCC(C)NC(=O)C(C)Oc1ccccc1 (stereo not shown),12
6,Cl.Fc1ccccc1COc1ccccc1CNCc1ccncc1,-44
7,COC(=O)c1ccccc1C(=O)N1CCCC(CCC(=O)NCc2ccc(F)c(F)c2)C1 (stereo not shown),-10.1
8,CC1CCN(c2ccccc2NC(=O)c2ccc(Br)o2)CC1,-0.73
9,Cc1csc2ncc(C(=O)N3CCc4ccccc43)c(=O)n12,15.1
10,CC1CN(c2ccc([N+](=O)[O-])nc2)CC(C)O1 (stereo not shown),-21.6
11,CC1CCN(C(=O)CSc2nc3c(c(=O)n(C)c(=O)n3C)n2C)CC1,10.5
12,COc1ccc(OCC(N)=O)cc1,8.9
13,COc1cccc2sc(N(CCN(C)C)C(=O)c3ccc(S(=O)(=O)N4CCCC4)cc3)nc12.Cl,-31.2
14,Cc1ccc(C(=O)NCC2CCCO2)o1 (stereo not shown),7.49
15,Cc1cc(Br)ccc1NC(=O)C1CCN(S(=O)(=O)c2cnc[nH]2)CC1,8.88
16,CCCc1nc(N2CCN(S(=O)(=O)c3ccc(Cl)cc3)CC2)c2c(C)c(C)sc2n1,-17.1
17,C/C(Cn1nnc2ccccc21)=N\OC(=O)c1ccccc1C,-63.9
18,Cc1ccc(C)c(OCC(=O)N(Cc2nnc(-c3ccccc3Cl)o2)C2CC2)c1,-20.9
19,CN(Cc1ccccc1)S(=O)(=O)c1ccc(NS(C)(=O)=O)cc1,-55.5
20,Clc1ccc(CNc2nc(N3CCOCC3)nc(N3CCOCC3)n2)cc1,-20
21,CCn1cc(C(=O)OCC(=O)N(C)Cc2ccccc2)c(=O)c2ccc(C)nc21,-11.1
22,Cc1cc(Cl)c(S(=O)(=O)N2CCN(c3ccccn3)CC2)cc1OCC(N)=O,17.6

row,SMILES,"hERG current change (%, negative = inhibition) at 10uM [%]"
1,O=[N+]([O-])c1cccc(-c2nnn(C34CC5CC(CC(C5)C3)C4)n2)c1,5.85
2,Cc1ccc(S(=O)(=O)N2[C@@H](c3ccccc3)C(C(=O)O)=CC[C@H]2c2ccc(Cl)cc2)cc1,18.6
3,O=C(NCC1CCCO1)c1cccc(Oc2ccc([N+](=O)[O-])cc2)c1 (stereo not shown),-73.7
4,COc1cc(CN2CCN(S(=O)(=O)c3ccccc3)CC2)cc(OC)c1OC.O=C(O)C(=O)O,-5.31
5,Cc1cc(C(=O)N2CCC(CO)(Cc3cccc(C(F)(F)F)c3)CC2)n[nH]1,-49.4
6,COc1ccc(C(=O)NCc2nnc(SCC(=O)Nc3nnc(C)s3)o2)cc1,14.5
7,COC(=O)c1sccc1NC(=O)c1cc(-c2ccc(C)cc2C)nc2ccccc12,6.94
8,CN(C)S(=O)(=O)N1CCC(Oc2cccc(C(=O)NC3CCOC3)c2)CC1 (stereo not shown),2.63
9,COc1ccc(CC(=O)N(C)C2CCCN(Cc3ccccc3F)C2)cc1OC (stereo not shown),-4.9
10,Cc1ccsc1S(=O)(=O)N1CCCC(CCC(=O)NCc2ccccc2F)C1 (stereo not shown),5.38
11,Cc1noc(C)c1COc1cccc(C(=O)N(C)Cc2nc3ccccc3c(=O)[nH]2)c1,-23.5
12,F[B-](F)(F)F.OCCCCC[NH+]=c1cc(-c2ccccc2)oc2ccc(Cl)cc12,-80.3
13,O=C1/C(=C\c2ccccc2)C2OCC=C3CN4CCC56c7ccccc7N1C5C2C3CC46 (stereo not shown),-53.4
14,O=c1[nH]c(=O)n(-c2cccc(F)c2)c(O)c1/C=C1\C=Nc2ccccc21,14
15,O=C(O)CCCCCN1C(=O)/C(=C\c2ccc(-c3ccc(Cl)cc3)o2)SC1=S,18
16,N#Cc1cccnc1N1CCN(C(=O)c2cccc3c2C(=O)c2ccc(Cl)cc2S3(=O)=O)CC1,-56.6
17,CCOC(=O)c1c(NC(=O)CSc2nnc(CNc3ccc(OC)cc3)n2C)sc(C)c1C,-21.7
18,COc1cccc(C(=O)Nc2ccc(NC(=O)c3ccco3)cn2)c1,-15.1
19,Cc1ccc(CSCc2ccc(C(=O)NCCCN3CCOCC3)o2)cc1,-51.8
20,O=C(CCn1c(=O)oc2ccccc21)NCCCN1CCOCC1,16.9
21,COc1ccc(OC)c(/C=N/n2c(COc3ccccc3)n[nH]c2=S)c1,12.2
